Measured values: PubChem BioAssay
Results filed as inconclusive are left out. Activity calls are given as the source filed them. Unless noted, the rule behind the calls is not given here.

Experiments:
[1] = yeast TOR pathway RPL19A-GFP modulators, primary screen, cell-based, S. cerevisiae, multiplex flow cytometry (AID 1862; in the data active = percent of DMSO control GFP below about 86%;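 note: lower values mimic rapamycin by blocking the RPL19A rise seen in DMSO cells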); details: S. cerevisiae RPL19A-GFP strain, flow cytometry fluorescence, 3 h; at 10 µM; stronger effect = lower value
[2] = modulators of MEP2-GFP levels in yeast, primary screen, S. cerevisiae, multiplex flow cytometry (AID 1867;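 active = GFP response, as percent of the DMSO control, above the screen-wide mean plus 3 SD, about 139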;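 note: median GFP channel fluorescence of barcode-gated MEP2-GFP cells measured by flow cytometry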); details: S. cerevisiae MEP2-GFP strain, 3 h, at 10 µM, stronger effect = higher value
[3] = modulators of CIT2-GFP expression in yeast, primary screen, S. cerevisiae, GFP fusion, multiplex flow cytometry (AID 1870;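 active = percent response above a set limit, the screen-wide mean plus 3 SD, cut at about 130% in these data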;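 note: barcoded CIT2-GFP strain pooled with four other GFP strains with rapamycin as positive control; median GFP fluorescence per well over plate mean of DMSO wells so 100% = DMSO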); details: 3 h, at 10 µM, stronger effect = higher value
[4] = modulators of LAP4-GFP expression in yeast, primary screen, S. cerevisiae, multiplex flow cytometry (AID 1873;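 active = GFP signal, as percent of the solvent control, above the screen mean plus 3 SD, about 149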); details: 3 h, at 10 µM, stronger effect = higher value
[5] = modulators of AGP1-GFP expression in yeast TOR pathway, primary screen, cell-based, multiplex flow cytometry, S. cerevisiae (AID 1887;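 active = GFP signal above the screen-wide mean plus 3 SD, that is over about 124.5% of the solvent control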;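 note: AGP1-GFP fusion strain of S. cerevisiae within a five-strain barcoded multiplex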); details: 3 h, at 10 µM, stronger effect = higher value
[6] = inhibitors of CD8+ T cell-vesicle binding, pilot screen, LFA-1/ICAM-1 modulator project, MLPCN validation set, flow cytometry (AID 2523;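 active = response below a set limit, under 55% cells CD8-positive and vesicle-bound, and CD8 cells' 90th-percentile brightness under 279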;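 for vesicle binding response: mean PE anti-B7-1 fluorescence of CD8+ cells relative to row control; 100% = QL9-loaded vesicles with DMSO vehicle in the same plate row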); details: 2C mouse CD8+ T cells, at 7 µM, stronger effect = lower value; double positive events: measured here: CD8+/vesicle+ event percentage
[7] = biological target: Integrin beta-1 (Homo sapiens) + Integrin alpha-4 (Homo sapiens) (UniProt P13612+P05556); assay: inhibition of HUTS-21 binding to VLA-4, pilot screen, VLA-4 allosteric modulator project, U937 cells, HUTS-21 mAb, flow cytometry, validation set (AID 2674;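 active = inhibition above 50%, about 3 SD of the validation set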;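 note: antibody binding induced by the VLA-4 ligand LDV present at three times its Kd; 0% = LDV ligand with antibody and no compound and 100% = antibody without LDV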); details: HUTS-21 LIBS mAb binding, at 6.7 µM, stronger effect = higher value
[8] = superoxide lowering in aged yeast cells, pilot screen, validation compound set (AID 2706;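 active = superoxide response below 65% of plate, a cut near 3 SD across the whole screen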;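 note: yeast exposed to compound for one week at 30 degrees C before staining; 100% = mean of all compound wells on the same plate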); details: S. cerevisiae aging, superoxide DHE fluorescence; at 10 µM; stronger effect = lower value
[9] = biological target: Beta-adrenergic receptor kinase 1 (Homo sapiens) (UniProt P25098); assay: GRK2 binders displacing RNA aptamer, biochemical, validation, human GRK2, bead flow cytometry (AID 488806;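 active = aptamer binding inhibition above 30%, about 3 SD of noise from non-fluorescent compounds; inactive = inhibition at or below 30%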); details: bead-bound GRK2, FAM-aptamer displacement, at 10 µM, stronger effect = higher value
[10] = biological target: Beta-2 adrenergic receptor (Homo sapiens) (UniProt P07550); assay: beta2AR agonists driving receptor internalization, pilot screen, cell-based, FAP fluorogen, flow cytometry, validation set (AID 504459;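 active = percent response above 42, roughly 3 SD of non-fluorescent test compounds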;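 note: agonist-driven loss of surface beta2AR via internalization measured by FAP dye flow cytometry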); details: Am2.2-beta2AR cells, FAP surface receptor flow cytometry; at 10 µM; stronger effect = higher value
[11] = biological target: AP-2 complex subunit beta (Homo sapiens) (UniProt P63010); assay: inhibitors of arrestin peptide binding to AP2, pilot screen, biochemical, validation set, GST-AP2 beads, flow cytometry (AID 504541;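 active = inhibition above 54%, about 3 SD of non-fluorescent compounds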;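 note: AP2 carries R879A mutation and is captured from E. coli lysate; bead-bound FITC arrestin peptide fluorescence measuring arrestin peptide binding to AP2; 0% = DMSO wells and 100% = excess unlabeled arrestin peptide control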); details: FITC arrestin peptide, at 10 µM, stronger effect = higher value
[12] = yeast V-ATPase proton transport modulators, S. cerevisiae, pHLuorin, HTS validation (AID 504600; in the data active = response above about 15%;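 note: plate controls were DMSO for no effect and reference compound for full effect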); details: S. cerevisiae pHLuorin cytosolic pH, at 10 µM, stronger effect = higher value
[13] = tested on: anti-desmoglein-3 scFv antibody binding to human DSG3; assay: inhibitors of anti-DSG3 scFv binding to DSG3, pilot screen, biochemical, validation compound set, bead-based, flow cytometry (AID 588368;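 active = binding below the plate cutoff, the plate median minus 3 SD, with a reading above zero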;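 note: signal is the median channel fluorescence of bead-bound GFP antibody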); details: Protein G beads, DSG3-Fc, scFv-GFP binding, at 10 µM, stronger effect = lower value
[14] = tested on: Botulinum neurotoxin type F light chain protease (Clostridium botulinum); assay: Botulinum neurotoxin type F light chain protease inhibition, multiplex microsphere flow cytometry, validation set (AID 588459); details: multiplex microsphere protease substrate cleavage assay, at 10 µM, stronger effect = higher value
[15] = biological target: Botulinum neurotoxin type A (Clostridium botulinum) (UniProt P0DPI0); assay: BoNT/A light chain protease inhibitors, biochemical, multiplex microsphere flow cytometry, validation set (AID 588460); details: at 10 µM, stronger effect = higher value
[16] = biological target: Lethal factor (Bacillus anthracis) (UniProt P15917); assay: Lethal factor protease inhibitors, Bacillus anthracis, multiplex microsphere cleavage assay, validation set (AID 588461); details: flow cytometry, at 10 µM, stronger effect = higher value
[17] = inhibitors of fungal efflux pumps CDR1, CDR2, MDR1, pilot screen, validation compound set, multiplex, phenotypic (AID 588506;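 active = efflux inhibition above 0.42, the validation set average plus 4 SD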;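 note: Nile Red retained in cells so higher fluorescence means more efflux inhibition; 0 = negative control wells and 1 = enniatin B 25 µM full block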); details: S. cerevisiae pump-expressing triplex, Nile Red efflux flow cytometry; at 10 µM; stronger effect = higher value
[18] = biological target: ATP-binding cassette sub-family B member 6 (Homo sapiens) (UniProt Q9NP58); assay: ABCB6 transporter inhibitors, pilot screen, K562-ABCB6 cells, flow cytometry, validation set (AID 588550;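 active = inhibition above the screen-wide mean plus 3 SD, about 51%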;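 note: 0% = DMSO wells and 100% = benzethonium chloride 70 µM positive control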); details: K562-ABCB6 porphyrin accumulation, 1 h, at 10 µM, stronger effect = higher value
[19] = promoters of myeloid differentiation in arrested cells, primary screen, cell-based, GFP/MAC1 double positive, flow cytometry, validation set (AID 588685;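 active = differentiation response of at least 50%, scaled between solvent and reference control, from cells with both markers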;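 note: compound exposure lasts four days before antibody staining and flow analysis; 0% = DMSO wells and 100% = 5 µM fulvestrant positive control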); details: ER-HoxA9 marrow cells, stronger effect = higher value

Sequence of Lethal factor (Bacillus anthracis) (P15917 whole entry, looked up): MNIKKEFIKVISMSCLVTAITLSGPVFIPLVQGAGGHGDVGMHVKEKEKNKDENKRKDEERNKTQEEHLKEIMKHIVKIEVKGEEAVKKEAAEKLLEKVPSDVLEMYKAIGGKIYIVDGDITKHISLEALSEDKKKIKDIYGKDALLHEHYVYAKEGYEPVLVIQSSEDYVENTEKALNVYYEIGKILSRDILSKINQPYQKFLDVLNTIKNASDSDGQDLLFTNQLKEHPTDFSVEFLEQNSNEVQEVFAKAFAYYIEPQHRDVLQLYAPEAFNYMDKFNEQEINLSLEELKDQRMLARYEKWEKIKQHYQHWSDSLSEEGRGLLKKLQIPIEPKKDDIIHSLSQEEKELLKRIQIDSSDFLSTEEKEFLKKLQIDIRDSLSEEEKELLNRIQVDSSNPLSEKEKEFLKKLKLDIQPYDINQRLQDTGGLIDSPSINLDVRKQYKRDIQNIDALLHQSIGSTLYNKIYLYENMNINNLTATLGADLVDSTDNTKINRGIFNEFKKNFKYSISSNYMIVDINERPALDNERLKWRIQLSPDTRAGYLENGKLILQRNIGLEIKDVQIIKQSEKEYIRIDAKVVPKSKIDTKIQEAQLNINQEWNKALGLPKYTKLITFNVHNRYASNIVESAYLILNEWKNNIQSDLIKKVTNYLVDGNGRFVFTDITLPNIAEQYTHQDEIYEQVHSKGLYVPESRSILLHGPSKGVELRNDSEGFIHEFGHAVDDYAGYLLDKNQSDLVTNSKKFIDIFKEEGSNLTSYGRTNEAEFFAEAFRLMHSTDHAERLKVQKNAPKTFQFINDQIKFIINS
Sequence of Beta-2 adrenergic receptor (Homo sapiens) (P07550 whole entry, looked up): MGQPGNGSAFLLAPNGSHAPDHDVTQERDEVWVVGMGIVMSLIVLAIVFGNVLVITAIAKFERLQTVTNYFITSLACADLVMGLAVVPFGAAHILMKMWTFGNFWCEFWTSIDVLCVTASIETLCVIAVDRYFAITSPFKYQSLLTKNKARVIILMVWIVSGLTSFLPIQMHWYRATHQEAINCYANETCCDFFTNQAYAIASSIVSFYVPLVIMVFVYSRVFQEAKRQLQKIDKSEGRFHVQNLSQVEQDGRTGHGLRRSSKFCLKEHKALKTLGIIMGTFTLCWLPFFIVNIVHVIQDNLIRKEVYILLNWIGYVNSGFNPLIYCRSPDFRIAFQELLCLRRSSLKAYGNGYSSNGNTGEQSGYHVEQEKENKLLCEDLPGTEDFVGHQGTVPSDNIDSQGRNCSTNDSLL
Sequence of Botulinum neurotoxin type A (Clostridium botulinum) (P0DPI0 whole entry, looked up): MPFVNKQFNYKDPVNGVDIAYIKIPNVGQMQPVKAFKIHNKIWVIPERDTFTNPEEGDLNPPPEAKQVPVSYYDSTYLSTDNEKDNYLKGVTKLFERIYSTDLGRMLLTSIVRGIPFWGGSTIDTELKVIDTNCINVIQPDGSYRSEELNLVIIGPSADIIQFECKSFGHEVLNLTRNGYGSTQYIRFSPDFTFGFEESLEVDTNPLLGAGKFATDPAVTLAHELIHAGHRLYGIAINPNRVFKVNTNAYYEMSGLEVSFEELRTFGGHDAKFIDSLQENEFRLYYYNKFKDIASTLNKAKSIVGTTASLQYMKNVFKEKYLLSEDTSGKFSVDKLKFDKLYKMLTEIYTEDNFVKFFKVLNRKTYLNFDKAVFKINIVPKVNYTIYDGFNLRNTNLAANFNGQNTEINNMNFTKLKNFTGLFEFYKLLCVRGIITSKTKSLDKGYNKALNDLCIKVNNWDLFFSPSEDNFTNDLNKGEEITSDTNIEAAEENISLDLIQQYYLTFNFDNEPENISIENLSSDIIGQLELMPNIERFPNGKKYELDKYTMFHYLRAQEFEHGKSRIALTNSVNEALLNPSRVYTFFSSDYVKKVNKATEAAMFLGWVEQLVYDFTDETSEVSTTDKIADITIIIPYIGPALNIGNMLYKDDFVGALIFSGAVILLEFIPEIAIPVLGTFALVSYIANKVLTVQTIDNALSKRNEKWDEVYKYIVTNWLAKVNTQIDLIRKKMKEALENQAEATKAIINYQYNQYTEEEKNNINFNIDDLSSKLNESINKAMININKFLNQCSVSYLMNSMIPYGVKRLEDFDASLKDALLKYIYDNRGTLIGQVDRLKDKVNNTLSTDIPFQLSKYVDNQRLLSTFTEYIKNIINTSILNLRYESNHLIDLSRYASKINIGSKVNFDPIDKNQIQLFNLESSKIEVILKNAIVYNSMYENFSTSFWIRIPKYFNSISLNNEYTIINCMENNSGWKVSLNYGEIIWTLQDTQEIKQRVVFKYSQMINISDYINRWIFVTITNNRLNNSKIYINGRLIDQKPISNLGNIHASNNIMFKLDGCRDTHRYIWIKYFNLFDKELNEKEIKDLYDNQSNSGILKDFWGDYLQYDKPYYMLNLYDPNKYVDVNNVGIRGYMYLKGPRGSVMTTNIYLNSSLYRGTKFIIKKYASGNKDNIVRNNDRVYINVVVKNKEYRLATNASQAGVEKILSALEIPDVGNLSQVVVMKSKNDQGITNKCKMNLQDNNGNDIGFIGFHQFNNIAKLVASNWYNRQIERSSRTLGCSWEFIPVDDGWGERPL
Sequence of Integrin beta-1 (Homo sapiens) + Integrin alpha-4 (Homo sapiens) (P05556 whole entry, looked up): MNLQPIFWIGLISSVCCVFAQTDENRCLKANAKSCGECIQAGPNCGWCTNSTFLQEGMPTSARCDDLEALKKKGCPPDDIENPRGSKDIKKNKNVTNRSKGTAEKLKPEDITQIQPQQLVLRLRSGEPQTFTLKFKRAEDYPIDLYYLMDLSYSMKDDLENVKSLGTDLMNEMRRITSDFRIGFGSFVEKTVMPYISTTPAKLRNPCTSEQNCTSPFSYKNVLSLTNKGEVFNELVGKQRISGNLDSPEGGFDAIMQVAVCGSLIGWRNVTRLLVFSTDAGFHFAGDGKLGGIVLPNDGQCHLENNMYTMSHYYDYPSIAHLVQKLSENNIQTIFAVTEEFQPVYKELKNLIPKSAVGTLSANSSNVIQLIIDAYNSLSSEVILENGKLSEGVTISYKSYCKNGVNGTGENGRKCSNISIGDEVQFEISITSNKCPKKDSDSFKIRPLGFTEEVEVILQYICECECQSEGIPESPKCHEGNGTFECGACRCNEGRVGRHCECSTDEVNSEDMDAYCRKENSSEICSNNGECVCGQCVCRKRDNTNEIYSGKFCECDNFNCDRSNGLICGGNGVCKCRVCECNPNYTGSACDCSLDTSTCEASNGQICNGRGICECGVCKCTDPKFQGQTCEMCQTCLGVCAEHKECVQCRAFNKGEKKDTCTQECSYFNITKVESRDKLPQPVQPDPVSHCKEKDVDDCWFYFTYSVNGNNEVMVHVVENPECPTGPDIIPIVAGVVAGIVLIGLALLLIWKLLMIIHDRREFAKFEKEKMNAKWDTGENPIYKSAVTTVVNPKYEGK
Sequence of Integrin beta-1 (Homo sapiens) + Integrin alpha-4 (Homo sapiens) (P13612 whole entry, looked up): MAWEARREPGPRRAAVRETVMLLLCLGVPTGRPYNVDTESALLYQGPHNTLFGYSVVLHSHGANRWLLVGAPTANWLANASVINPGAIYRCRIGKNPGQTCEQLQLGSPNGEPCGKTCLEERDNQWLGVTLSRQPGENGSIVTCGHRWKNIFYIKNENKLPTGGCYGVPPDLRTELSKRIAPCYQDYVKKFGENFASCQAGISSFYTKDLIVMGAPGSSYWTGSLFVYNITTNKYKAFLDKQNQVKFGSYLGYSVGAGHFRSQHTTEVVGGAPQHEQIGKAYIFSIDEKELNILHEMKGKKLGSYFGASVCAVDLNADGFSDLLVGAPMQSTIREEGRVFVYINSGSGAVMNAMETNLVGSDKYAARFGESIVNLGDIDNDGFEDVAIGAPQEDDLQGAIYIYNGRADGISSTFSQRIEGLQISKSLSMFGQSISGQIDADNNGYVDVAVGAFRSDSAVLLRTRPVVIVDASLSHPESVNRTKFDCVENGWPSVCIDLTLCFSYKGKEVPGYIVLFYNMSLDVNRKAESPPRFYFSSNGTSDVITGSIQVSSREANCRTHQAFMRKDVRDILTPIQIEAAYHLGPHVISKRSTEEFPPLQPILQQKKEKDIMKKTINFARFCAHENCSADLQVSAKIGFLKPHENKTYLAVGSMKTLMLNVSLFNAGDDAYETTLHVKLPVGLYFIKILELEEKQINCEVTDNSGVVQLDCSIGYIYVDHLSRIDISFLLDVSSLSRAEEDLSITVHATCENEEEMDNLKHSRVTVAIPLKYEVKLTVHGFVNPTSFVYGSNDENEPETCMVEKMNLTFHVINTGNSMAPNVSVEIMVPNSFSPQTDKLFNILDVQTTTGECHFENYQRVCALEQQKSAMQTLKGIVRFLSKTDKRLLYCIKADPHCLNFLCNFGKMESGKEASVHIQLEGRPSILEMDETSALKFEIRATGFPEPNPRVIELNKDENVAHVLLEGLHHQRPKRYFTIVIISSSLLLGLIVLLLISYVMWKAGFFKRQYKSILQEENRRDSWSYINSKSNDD
Sequence of Beta-adrenergic receptor kinase 1 (Homo sapiens) (P25098 whole entry, looked up): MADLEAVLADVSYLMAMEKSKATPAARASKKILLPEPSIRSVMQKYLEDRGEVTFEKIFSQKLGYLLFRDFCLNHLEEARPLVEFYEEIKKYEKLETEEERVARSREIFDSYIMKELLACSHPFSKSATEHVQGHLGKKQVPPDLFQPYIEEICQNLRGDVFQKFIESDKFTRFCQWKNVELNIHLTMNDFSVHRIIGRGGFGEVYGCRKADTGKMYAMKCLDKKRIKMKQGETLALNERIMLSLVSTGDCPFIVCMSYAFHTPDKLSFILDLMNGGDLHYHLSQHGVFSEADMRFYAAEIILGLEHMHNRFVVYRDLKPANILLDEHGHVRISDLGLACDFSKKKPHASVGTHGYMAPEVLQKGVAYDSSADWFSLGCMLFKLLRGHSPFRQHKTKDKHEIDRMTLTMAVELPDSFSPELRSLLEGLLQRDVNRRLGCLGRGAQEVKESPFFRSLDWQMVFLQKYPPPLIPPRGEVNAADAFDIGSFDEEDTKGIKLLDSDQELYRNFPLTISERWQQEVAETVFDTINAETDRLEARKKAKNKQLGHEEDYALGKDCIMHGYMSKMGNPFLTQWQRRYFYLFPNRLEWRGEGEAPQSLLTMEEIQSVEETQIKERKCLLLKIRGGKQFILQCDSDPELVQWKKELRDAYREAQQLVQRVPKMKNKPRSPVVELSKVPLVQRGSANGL

CCC1(c2ccccc2)C(=O)N(COC)C(=O)N(COC)C1=O
inactive: percent of DMSO control GFP [1] 102% | GFP response vs DMSO [2] 102% | percent response of DMSO control [3] 103% | GFP response vs DMSO [4] 112% | GFP response, % of DMSO [5] 112% | vesicle binding response [6] 148% | inhibition [7] 10.8% | superoxide response (% of plate) [8] 109% | aptamer binding inhibition [9] 2% | response [10] -14.8% | inhibition [11] 10.8% | response [12] -4.18% | binding (% of control) [13] 102% | inhibition [14] 2% | inhibition [15] -0.2% | inhibition [16] 0.4% | efflux inhibition (fraction of control) [17] 0.12 | inhibition [18] 4% | differentiation response [19] 3.88%
62.2%: double positive events [6]

C[C@]12CCC(=O)C=C1CC[C@@H]1[C@@H]2CC[C@]2(C)C(=O)CC[C@@H]12
inactive: percent of DMSO control GFP [1] 97.6% | GFP response vs DMSO [2] 95.1% | percent response of DMSO control [3] 80.3% | GFP response vs DMSO [4] 106% | GFP response, % of DMSO [5] 84.2% | vesicle binding response [6] 210% | inhibition [7] 1.62% | aptamer binding inhibition [9] 1% | response [10] -0.98% | inhibition [11] -7.92% | response [12] -1.25% | binding (% of control) [13] 99.8% | inhibition [14] -2.7% | inhibition [15] -2.1% | inhibition [16] -3.5% | efflux inhibition (fraction of control) [17] 0.05 | inhibition [18] 9% | differentiation response [19] 11%
66.1%: double positive events [6]

CCOc1ccc(C2C(C#N)=C(N)Oc3c2c(=O)oc2ccccc32)cc1 (centres undefined)
inactive: percent of DMSO control GFP [1] 104% | GFP response vs DMSO [2] 99.6% | percent response of DMSO control [3] 102% | GFP response vs DMSO [4] 102% | GFP response, % of DMSO [5] 101% | vesicle binding response [6] 213% | inhibition [7] 9.13% | superoxide response (% of plate) [8] 103% | aptamer binding inhibition [9] 4% | response [10] -0.19% | inhibition [11] 22.7% | response [12] -3.38% | binding (% of control) [13] 104% | inhibition [14] -0.4% | inhibition [15] 0.3% | inhibition [16] 0.5% | efflux inhibition (fraction of control) [17] -0.13 | inhibition [18] 5% | differentiation response [19] -23.2%
59.3%: double positive events [6]

CC12CC[C@H]3[C@@H](CCC4(O)C[C@H](O)CCC34/C=N/NC(=O)Cc3ccccc3)C1(O)CCC2C1=CC(=O)OC1 (some centres undefined)
65.3%: double positive events [6]
inactive: percent of DMSO control GFP [1] 103% | GFP response vs DMSO [2] 101% | percent response of DMSO control [3] 115% | GFP response vs DMSO [4] 92% | GFP response, % of DMSO [5] 107% | vesicle binding response [6] 204% | inhibition [7] 1.62% | superoxide response (% of plate) [8] 111% | aptamer binding inhibition [9] 1% | response [10] -5.5% | inhibition [11] -3.69% | response [12] 1.22% | binding (% of control) [13] 95% | inhibition [14] 3.5% | inhibition [15] -0.2% | inhibition [16] 3.2% | efflux inhibition (fraction of control) [17] 0.08 | inhibition [18] 5% | differentiation response [19] 0.24%

O=C1NC(=O)C2(Cc3ccccc3N3CCCC32)C(=O)N1c1ccc(Cl)cc1 (centres undefined)
64.8%: double positive events [6]
inactive: percent of DMSO control GFP [1] 106% | GFP response vs DMSO [2] 88.8% | percent response of DMSO control [3] 101% | GFP response vs DMSO [4] 93.3% | GFP response, % of DMSO [5] 97.5% | vesicle binding response [6] 186% | inhibition [7] 14.1% | superoxide response (% of plate) [8] 104% | aptamer binding inhibition [9] 6% | response [10] -5.5% | inhibition [11] -2.86% | response [12] 0.31% | binding (% of control) [13] 100% | inhibition [14] -0.7% | inhibition [15] 0.8% | inhibition [16] 0.9% | efflux inhibition (fraction of control) [17] 0.24 | inhibition [18] 12% | differentiation response [19] 1.22%

NC(=O)CN1CCCC1=O
54.5%: double positive events [6]
inactive: percent of DMSO control GFP [1] 95% | GFP response vs DMSO [2] 113% | percent response of DMSO control [3] 118% | GFP response vs DMSO [4] 73.2% | GFP response, % of DMSO [5] 91% | vesicle binding response [6] 191% | inhibition [7] 3.55% | superoxide response (% of plate) [8] 95.8% | aptamer binding inhibition [9] -4% | response [10] -20.5% | inhibition [11] -5.52% | response [12] 0.81% | binding (% of control) [13] 105% | inhibition [14] 1.5% | inhibition [15] 0.4% | inhibition [16] 1.1% | efflux inhibition (fraction of control) [17] -0.09 | inhibition [18] 4% | differentiation response [19] -1.64%

Cc1cc(OCc2cc(C(=O)O)oc2C)c2c3c(c(=O)oc2c1)CCCC3
66.4%: double positive events [6]
inactive: percent of DMSO control GFP [1] 104% | GFP response vs DMSO [2] 97.2% | percent response of DMSO control [3] 114% | GFP response vs DMSO [4] 96.6% | GFP response, % of DMSO [5] 101% | vesicle binding response [6] 282% | inhibition [7] 7.85% | superoxide response (% of plate) [8] 90.3% | aptamer binding inhibition [9] 4% | response [10] -5.78% | inhibition [11] -4.24% | response [12] -0.71% | binding (% of control) [13] 97.1% | inhibition [14] -2% | inhibition [15] -0.5% | inhibition [16] -8.8% | efflux inhibition (fraction of control) [17] -0.01 | inhibition [18] 6% | differentiation response [19] 6.11%

CN1C2CCC1CC(OC(=O)c1ccc(Cl)cc1)C2 (centres undefined)
62.2%: double positive events [6]
inactive: percent of DMSO control GFP [1] 99.9% | GFP response vs DMSO [2] 98.5% | percent response of DMSO control [3] 98.6% | GFP response vs DMSO [4] 119% | GFP response, % of DMSO [5] 108% | vesicle binding response [6] 228% | inhibition [7] 11.9% | superoxide response (% of plate) [8] 99.6% | aptamer binding inhibition [9] -1% | response [10] -2.49% | inhibition [11] -3.16% | response [12] 2.46% | binding (% of control) [13] 99.5% | inhibition [14] 0% | inhibition [15] -1.9% | inhibition [16] -2.9% | efflux inhibition (fraction of control) [17] -0.03 | inhibition [18] 4% | differentiation response [19] -13.6%
